Data on two compounds can be found in ChEMBL document CHEMBL2218924, “A broad activity screen in support of a chemogenomic map for kinase signalling research and drug discovery” (Biochem J, 2013).

Assay [1] deals with T1, Ephrin type-A receptor 3 (Homo sapiens) (UniProt P29320).
T1 sequence (whole entry): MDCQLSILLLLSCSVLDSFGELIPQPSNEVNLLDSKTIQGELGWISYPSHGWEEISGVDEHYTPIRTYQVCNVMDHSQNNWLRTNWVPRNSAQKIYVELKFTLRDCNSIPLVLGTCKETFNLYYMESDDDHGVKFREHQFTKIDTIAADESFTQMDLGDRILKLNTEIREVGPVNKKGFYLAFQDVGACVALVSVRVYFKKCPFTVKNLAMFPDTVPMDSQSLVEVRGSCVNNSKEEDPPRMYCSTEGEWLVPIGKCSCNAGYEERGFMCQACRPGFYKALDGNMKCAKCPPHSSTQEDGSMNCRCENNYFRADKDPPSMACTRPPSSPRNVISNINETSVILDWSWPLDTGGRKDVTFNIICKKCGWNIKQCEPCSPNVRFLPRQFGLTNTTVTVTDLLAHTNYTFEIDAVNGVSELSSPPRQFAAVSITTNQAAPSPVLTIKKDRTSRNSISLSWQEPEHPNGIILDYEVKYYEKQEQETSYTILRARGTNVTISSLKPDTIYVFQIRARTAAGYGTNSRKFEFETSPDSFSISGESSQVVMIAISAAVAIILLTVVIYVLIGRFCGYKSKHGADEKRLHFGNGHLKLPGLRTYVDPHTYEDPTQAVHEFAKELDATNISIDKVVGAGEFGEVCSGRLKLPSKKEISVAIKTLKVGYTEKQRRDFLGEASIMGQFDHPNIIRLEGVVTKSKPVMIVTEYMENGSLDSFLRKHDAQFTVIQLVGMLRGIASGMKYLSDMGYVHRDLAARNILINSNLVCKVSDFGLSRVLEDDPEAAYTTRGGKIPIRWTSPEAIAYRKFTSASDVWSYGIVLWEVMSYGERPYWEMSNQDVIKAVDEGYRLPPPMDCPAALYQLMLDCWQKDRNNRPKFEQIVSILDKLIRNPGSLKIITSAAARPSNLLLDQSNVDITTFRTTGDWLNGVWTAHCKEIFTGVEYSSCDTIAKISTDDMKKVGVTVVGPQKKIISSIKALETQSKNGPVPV
The conditions noted are these: at 10 µM.

The target in assay [2] is Ephrin type-A receptor 4 (Homo sapiens) (UniProt P54764). The conditions noted are these: at 1 µM.
Sequence of Ephrin type-A receptor 4 (Homo sapiens) (P54764 whole entry): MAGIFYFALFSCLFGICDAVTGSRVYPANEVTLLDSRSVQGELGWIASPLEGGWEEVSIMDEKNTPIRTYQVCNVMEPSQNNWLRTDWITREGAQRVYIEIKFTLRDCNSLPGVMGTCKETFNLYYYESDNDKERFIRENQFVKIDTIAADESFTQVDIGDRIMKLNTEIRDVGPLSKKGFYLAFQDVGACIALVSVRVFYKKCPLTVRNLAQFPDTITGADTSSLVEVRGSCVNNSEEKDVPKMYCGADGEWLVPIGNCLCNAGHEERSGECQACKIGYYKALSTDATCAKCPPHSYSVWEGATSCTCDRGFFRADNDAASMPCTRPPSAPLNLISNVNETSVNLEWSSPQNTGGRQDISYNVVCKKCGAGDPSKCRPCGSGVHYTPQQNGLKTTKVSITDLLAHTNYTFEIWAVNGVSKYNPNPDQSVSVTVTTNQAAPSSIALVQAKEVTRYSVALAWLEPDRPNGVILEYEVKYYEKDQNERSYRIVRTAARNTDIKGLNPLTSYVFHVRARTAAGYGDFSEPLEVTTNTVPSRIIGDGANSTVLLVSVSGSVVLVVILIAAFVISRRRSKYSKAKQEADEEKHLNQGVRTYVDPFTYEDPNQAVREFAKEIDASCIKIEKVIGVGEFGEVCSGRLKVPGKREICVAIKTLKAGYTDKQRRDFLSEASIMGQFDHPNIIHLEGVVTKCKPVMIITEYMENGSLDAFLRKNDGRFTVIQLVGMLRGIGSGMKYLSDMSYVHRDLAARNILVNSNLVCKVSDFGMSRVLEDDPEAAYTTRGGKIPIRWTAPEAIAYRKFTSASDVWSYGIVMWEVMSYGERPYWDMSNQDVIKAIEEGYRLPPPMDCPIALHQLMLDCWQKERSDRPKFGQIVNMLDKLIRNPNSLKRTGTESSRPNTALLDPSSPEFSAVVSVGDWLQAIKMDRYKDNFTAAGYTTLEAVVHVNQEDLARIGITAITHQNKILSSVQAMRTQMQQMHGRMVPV
For assay [3] the target is unchanged. Particulars: at 10 µM; call rule not given here.
Assay [4] addresses Ephrin type-A receptor 7 (Homo sapiens) (UniProt Q15375). The conditions noted are these: at 1 µM.
For assay [5] the target is unchanged. Particulars: at 10 µM.
Assay [6] concerns the target T2, Ephrin type-A receptor 8 (Homo sapiens) (UniProt P29322).
T2 sequence (whole entry): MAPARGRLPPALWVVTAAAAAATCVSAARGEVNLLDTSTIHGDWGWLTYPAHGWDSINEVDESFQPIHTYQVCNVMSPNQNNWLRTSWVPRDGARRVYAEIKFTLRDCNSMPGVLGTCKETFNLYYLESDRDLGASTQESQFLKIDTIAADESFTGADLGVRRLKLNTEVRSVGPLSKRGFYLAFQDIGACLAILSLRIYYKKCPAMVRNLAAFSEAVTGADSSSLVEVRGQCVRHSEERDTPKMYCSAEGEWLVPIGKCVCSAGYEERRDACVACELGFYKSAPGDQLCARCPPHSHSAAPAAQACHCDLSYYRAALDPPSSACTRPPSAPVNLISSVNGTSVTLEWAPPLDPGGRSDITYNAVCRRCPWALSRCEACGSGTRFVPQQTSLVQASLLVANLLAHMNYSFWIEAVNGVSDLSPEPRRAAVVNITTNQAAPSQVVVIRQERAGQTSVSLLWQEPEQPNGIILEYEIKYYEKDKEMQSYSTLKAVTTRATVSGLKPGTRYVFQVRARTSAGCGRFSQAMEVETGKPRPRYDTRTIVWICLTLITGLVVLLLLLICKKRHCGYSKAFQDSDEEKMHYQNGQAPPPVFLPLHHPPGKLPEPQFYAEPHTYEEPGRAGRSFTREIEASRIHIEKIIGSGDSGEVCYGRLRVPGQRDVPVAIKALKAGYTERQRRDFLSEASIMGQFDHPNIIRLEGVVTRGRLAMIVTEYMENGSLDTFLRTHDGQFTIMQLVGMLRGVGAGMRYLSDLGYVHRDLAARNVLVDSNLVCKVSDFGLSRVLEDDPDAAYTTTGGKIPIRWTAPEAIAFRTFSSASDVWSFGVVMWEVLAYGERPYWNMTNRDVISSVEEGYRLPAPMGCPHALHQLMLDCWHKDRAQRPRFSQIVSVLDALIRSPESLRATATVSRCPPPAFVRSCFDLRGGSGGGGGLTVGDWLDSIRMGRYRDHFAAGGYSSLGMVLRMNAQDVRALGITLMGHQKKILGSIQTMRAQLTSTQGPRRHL
The conditions noted are these: at 1 µM.

Assay [7] deals with T2, Ephrin type-A receptor 8 (Homo sapiens). Particulars: at 10 µM.
The target in assay [8] is T3, Ephrin type-B receptor 1 (Homo sapiens) (UniProt P54762).
T3 sequence (whole entry): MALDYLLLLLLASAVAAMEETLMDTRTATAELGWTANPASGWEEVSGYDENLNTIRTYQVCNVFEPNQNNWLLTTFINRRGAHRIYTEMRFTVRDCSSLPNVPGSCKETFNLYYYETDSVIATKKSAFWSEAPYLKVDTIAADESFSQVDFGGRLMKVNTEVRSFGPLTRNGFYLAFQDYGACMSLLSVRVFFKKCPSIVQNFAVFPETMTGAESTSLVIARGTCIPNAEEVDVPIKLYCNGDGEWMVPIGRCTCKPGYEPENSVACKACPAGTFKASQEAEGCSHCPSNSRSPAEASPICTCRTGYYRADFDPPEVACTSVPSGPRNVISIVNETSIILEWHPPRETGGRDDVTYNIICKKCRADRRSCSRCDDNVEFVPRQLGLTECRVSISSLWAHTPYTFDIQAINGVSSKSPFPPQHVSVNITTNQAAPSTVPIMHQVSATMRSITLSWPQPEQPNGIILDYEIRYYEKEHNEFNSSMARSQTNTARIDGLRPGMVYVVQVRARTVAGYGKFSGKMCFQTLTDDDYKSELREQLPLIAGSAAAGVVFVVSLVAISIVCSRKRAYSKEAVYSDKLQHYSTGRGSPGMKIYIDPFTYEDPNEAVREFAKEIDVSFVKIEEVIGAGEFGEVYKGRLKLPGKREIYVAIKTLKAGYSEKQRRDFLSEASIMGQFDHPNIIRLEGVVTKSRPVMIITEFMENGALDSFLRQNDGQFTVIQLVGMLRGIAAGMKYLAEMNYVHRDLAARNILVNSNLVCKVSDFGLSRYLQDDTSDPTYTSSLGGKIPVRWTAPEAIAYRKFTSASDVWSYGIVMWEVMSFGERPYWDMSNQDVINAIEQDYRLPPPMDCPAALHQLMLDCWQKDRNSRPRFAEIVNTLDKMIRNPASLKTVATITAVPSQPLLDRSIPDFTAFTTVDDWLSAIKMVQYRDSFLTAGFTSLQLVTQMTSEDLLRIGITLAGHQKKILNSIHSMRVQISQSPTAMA
The conditions noted are these: at 1 µM.

For assay [9], the target named is T3, Ephrin type-B receptor 1 (Homo sapiens). The conditions noted are these: at 10 µM.
Assay [10] concerns the target T4, Ephrin type-B receptor 3 (Homo sapiens) (UniProt P54753).
T4 sequence (whole entry): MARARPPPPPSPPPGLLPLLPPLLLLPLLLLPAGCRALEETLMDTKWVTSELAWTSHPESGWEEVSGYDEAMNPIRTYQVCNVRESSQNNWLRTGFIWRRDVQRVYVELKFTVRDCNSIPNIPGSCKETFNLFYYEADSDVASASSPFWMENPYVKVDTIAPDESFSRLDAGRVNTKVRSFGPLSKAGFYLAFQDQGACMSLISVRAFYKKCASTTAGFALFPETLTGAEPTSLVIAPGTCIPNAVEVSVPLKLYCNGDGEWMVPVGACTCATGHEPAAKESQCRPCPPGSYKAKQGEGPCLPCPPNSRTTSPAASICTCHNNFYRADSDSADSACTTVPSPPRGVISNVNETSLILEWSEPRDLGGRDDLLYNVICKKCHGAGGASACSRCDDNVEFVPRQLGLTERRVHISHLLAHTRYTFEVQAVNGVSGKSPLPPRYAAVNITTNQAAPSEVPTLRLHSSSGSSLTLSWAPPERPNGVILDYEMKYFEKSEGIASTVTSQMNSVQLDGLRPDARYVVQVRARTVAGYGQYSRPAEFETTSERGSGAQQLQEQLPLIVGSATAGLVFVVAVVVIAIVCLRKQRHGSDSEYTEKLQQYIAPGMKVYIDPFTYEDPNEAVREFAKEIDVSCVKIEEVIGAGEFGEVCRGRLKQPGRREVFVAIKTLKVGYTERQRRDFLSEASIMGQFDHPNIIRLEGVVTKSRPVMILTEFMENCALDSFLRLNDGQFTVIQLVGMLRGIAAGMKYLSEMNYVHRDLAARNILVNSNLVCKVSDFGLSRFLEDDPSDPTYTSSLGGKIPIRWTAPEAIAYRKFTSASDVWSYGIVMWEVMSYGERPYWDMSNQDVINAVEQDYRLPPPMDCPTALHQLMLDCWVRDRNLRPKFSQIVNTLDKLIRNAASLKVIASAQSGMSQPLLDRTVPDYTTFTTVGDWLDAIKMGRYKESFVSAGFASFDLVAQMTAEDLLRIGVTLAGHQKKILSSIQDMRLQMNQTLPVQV
Particulars: at 1 µM.

Assay [11] addresses T4, Ephrin type-B receptor 3 (Homo sapiens). Particulars: at 10 µM.
The target of assay [12] is Receptor tyrosine-protein kinase erbB-4 (Homo sapiens) (UniProt Q15303). Particulars: at 1 µM.
Sequence of Receptor tyrosine-protein kinase erbB-4 (Homo sapiens) (Q15303 whole entry): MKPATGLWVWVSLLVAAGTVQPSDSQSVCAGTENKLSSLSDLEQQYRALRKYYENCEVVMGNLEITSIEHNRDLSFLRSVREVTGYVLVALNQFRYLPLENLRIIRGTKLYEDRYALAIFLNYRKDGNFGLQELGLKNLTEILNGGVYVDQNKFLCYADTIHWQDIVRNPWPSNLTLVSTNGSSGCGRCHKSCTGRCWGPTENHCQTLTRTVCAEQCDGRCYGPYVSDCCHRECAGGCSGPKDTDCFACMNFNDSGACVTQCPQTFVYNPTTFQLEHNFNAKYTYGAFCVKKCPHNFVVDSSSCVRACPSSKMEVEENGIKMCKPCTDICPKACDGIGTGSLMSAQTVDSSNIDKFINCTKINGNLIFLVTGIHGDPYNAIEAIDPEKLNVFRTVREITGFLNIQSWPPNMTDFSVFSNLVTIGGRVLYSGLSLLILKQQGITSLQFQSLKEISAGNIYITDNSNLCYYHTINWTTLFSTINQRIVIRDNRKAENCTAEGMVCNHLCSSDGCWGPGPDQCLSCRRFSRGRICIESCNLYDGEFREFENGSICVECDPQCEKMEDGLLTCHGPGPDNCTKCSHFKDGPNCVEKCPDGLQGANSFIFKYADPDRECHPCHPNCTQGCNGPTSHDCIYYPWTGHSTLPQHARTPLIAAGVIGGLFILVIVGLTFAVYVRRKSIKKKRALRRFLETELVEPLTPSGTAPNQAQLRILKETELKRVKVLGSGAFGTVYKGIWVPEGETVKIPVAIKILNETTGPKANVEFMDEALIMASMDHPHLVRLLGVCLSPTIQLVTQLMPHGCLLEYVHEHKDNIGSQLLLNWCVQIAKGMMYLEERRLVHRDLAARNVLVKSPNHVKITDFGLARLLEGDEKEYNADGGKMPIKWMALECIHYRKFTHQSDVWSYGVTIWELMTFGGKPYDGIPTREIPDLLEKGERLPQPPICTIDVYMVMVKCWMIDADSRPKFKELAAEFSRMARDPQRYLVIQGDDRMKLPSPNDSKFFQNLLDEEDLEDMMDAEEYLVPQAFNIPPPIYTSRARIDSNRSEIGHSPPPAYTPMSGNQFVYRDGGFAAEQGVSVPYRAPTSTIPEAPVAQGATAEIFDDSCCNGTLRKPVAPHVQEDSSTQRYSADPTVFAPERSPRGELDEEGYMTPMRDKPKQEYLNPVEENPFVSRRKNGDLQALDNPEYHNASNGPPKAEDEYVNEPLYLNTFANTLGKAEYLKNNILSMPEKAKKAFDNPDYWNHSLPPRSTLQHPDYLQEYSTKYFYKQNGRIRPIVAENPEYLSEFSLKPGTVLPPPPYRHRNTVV
Assay [13] has the same target. Particulars: at 10 µM.
Assay [14] has as its target Focal adhesion kinase 1 (Homo sapiens) (UniProt Q05397). Particulars: at 1 µM.
For assay [15], the target named is Ephrin type-A receptor 5 (Homo sapiens) (UniProt P54756). The conditions noted are these: at 1 µM.
Assay [16] concerns the target T5, Ephrin type-B receptor 4 (Homo sapiens) (UniProt P54760).
T5 sequence (whole entry): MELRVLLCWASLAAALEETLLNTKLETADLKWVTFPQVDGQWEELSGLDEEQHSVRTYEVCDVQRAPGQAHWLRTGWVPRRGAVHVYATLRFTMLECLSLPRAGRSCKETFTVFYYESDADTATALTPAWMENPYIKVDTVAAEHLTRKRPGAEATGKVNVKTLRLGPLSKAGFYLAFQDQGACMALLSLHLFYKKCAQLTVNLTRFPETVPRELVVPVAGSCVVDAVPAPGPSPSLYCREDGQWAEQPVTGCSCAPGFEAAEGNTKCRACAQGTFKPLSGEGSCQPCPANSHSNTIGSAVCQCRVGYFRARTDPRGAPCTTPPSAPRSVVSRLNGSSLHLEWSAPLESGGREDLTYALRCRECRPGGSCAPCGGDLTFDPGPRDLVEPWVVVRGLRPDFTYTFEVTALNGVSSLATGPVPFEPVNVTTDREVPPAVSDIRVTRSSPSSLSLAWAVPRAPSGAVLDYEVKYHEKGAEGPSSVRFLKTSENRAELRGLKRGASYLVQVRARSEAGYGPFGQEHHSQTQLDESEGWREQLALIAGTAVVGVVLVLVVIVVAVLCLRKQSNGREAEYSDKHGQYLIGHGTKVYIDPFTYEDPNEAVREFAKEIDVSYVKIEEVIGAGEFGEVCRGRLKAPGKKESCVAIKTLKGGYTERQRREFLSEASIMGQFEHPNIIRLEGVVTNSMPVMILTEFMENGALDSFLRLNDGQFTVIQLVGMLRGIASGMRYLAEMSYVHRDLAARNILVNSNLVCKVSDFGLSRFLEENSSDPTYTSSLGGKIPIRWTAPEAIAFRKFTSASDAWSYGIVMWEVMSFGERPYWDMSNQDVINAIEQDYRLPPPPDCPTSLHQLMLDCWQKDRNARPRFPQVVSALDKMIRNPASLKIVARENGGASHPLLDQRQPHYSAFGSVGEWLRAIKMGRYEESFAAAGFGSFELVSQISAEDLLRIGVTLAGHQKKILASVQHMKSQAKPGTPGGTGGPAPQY
Particulars: at 1 µM.

The target in assay [17] is T5, Ephrin type-B receptor 4 (Homo sapiens). The conditions noted are these: at 10 µM.

Sequence of Ephrin type-A receptor 7 (Homo sapiens) (Q15375 28-998 limits assumed): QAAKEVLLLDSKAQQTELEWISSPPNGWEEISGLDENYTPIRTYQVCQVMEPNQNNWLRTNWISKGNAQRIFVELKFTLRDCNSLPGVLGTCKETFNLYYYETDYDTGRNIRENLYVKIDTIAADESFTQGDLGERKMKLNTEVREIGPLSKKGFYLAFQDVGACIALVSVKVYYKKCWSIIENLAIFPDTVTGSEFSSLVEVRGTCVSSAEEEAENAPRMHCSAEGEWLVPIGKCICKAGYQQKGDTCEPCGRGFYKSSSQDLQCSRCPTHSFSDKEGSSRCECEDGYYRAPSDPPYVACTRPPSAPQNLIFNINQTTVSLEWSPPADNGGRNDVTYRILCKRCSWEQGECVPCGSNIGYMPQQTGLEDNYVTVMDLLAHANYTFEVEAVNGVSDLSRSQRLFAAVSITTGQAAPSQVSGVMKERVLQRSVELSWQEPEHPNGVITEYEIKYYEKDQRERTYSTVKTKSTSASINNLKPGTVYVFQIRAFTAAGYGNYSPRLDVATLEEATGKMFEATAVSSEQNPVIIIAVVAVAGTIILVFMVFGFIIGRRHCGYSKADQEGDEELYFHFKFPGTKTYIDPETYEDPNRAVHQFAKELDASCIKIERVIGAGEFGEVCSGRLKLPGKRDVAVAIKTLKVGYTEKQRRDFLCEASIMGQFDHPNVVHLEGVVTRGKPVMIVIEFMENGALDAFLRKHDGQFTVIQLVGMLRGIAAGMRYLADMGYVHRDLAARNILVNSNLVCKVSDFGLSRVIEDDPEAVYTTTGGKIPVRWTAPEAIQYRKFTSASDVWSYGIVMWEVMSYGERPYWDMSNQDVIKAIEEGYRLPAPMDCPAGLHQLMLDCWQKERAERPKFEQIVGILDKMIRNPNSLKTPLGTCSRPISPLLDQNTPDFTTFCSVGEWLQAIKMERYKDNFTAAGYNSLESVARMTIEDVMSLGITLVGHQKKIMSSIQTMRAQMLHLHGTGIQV
Sequence of Focal adhesion kinase 1 (Homo sapiens) (Q05397 2-1052 limits assumed): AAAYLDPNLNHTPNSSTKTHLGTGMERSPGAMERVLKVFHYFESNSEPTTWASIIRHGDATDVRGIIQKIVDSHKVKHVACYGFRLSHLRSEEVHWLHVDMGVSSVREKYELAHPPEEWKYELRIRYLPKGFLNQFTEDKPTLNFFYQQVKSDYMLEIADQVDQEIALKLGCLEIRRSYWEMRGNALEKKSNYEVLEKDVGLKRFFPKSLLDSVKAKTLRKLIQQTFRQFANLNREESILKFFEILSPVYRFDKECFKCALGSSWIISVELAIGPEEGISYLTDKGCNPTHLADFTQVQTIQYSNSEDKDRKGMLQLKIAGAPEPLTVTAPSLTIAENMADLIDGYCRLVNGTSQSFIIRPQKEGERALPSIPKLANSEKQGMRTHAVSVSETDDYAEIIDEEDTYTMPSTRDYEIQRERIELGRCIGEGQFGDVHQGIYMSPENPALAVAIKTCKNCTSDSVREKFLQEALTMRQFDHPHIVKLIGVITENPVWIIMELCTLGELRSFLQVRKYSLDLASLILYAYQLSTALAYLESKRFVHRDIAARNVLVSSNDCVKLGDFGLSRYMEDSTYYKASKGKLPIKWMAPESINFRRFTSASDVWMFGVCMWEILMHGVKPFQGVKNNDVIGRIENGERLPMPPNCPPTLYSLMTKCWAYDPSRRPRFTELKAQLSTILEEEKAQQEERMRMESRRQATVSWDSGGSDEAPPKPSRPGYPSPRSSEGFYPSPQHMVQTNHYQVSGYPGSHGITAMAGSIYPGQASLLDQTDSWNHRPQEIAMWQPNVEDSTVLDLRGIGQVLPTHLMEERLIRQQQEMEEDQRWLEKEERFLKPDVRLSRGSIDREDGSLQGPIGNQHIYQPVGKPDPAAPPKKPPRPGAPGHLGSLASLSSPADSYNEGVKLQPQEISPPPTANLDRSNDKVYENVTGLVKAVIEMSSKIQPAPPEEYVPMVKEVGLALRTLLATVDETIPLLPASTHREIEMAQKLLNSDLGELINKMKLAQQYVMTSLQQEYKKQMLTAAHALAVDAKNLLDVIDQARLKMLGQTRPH

On to `O=C1Nc2ccc(Cl)cc2/C1=C/c1cc(Cl)c(O)c(Cl)c1`, for which the residual activity (as a rule, the signal under treatment as a percentage of the control signal) in assay [1] worked out at 54%; in assay [2], 99%; in assay [3], 90%; in assay [4], 92%; in [5] it was 71%; in [6], 90%. Besides, the residual activity was 79% in assay [7]; 94% in assay [8]; 86% in assay [9]; 113% (inactive) in assay [10]; 115% in [11]; 91% in assay [12]. Further, the residual activity in [13] came to 76%; in assay [14] it was 115%.
With `COc1ccc(-c2cnc3c(-c4ccsc4)cnn3c2)cc1`, the residual activity came to 87% in assay [1]; 95% in assay [15]; 95% in assay [4]; 95% in [5]; 98% in [6]; 99% in [7]. Also, the residual activity in [16] was determined as 123%; in [17], 122%; in assay [14] it was 141%.
